Experiment: small-molecule microarray binders of probe aNog, primary screen, biochemical, biotinylated probe, 635/667 nm fluorescence (AID 1115);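 note: probe is biotinylated aNog protein used at 0.15 µg/mL for 1 h at 4 C; z-score combines 667 nm fluorescence of each spot with its signal to noise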
Settings: higher = more signal

Row | SMILES | composite z-score
1 | C=CCC(OC(C)=O)[C@@H]1[C@@H](N(Cc2cc3ccccc3o2)C(=O)Cc2ccc(F)cc2)c2cc(OCCCO)ccc2N1C(=O)c1ccc2ccccc2c1 (stereo partly specified) | -0.24
2 | OCCCC1=CC(c2ccc(CN3CCCC3)cc2)N(Cc2sc3ccccc3c2Cl)CC1 (stereo unspecified) | 0.507
3 | O=C1O[C@H](c2ccccc2)[C@H](c2ccccc2)N2[C@H]1[C@@H](C(=O)N1CCN(c3ncccn3)CC1)[C@]1(C(=O)Nc3ccc(C#CC4(O)CCCCCC4)cc31)[C@H]2c1ccc(OCCO)cc1 | 2.34
4 | O=C1C2C=CC(C(O)c3ccc(Br)cc3)N(Nc3ccccc3F)C2C(=O)N1c1ccccc1 (stereo unspecified) | -0.571
5 | COCCOC(=O)N1C(=O)[C@@]2(c3cc(C#CCC(C(=O)OC)C(=O)OC)ccc31)[C@H](C(=O)N1CCc3cc(OC)c(OC)cc3C1)[C@H]1C(=O)O[C@H](c3ccccc3)[C@H](c3ccccc3)N1[C@@H]2c1ccc(OCCO)cc1 | -0.103
6 | CC(CO)N1C(=O)[C@@H]2[C@H]3C(=O)OCC=C[C@H]3OC23C=CCN(CCN2CCOCC2)C(=O)[C@@H]13 (stereo partly specified) | -0.5
7 | C=C(COC)C(=O)CC[C@@H](OC(=O)c1cccnc1)c1ccc(OCCO)cc1 | 0.678
8 | COC(=O)[C@@]1(Cc2ccc(OC)cc2)[C@H]2c3cc(C(=O)N4CCCC4)n(Cc4cccc5ccccc45)c3C[C@H]2CN1C(=O)c1ccccc1 | 1.95
9 | CC(C)(C)OC(=O)CC[C@@]1(C(=O)NCc2ccccc2)N=C(c2ccc(OCCCO)cc2)O[C@@H]1c1ccccc1N=[N+]=[N-] | 1.9
10 | C=CC[C@@]1(C(=O)N2CCOCC2)N=C(c2ccc(OCCCO)cc2)O[C@@H]1c1ccccc1CN=[N+]=[N-] | -0.333
11 | COC(=O)[C@@]1(Cc2ccc(F)cc2)[C@H]2c3cc(C(=O)N4CCCC4)n(CCc4ccc(O)c(O)c4)c3C[C@H]2CN1C(=O)c1ccccc1 | 2.27
12 | CCOC(=O)C[C@H]1[C@H](OC(=O)c2cc3ccccc3oc2=O)[C@@H](NC(=O)c2ccc(-c3ccccc3)cc2)c2cc(OCCCO)ccc2N1C(=O)c1ccc2ccccc2n1 | -0.253
13 | COc1ccc([Si](C)(C)[C@H]2[C@H](CCn3cc([C@H](O)c4ccccc4)nn3)O[C@@]3(C(=O)N(Cc4ccc(N5C(=O)c6cccc7cccc5c67)cc4)c4ccccc43)[C@@H]2C)cc1 | -0.0065
14 | C[C@@H]1NC(=O)[C@@]23C(=O)N[C@@H](Cc4ccccc4)C2[C@H](C)[C@@]2(C)O[C@H]2C3/C=C/C/C=C\CNC(=O)[C@@H]2CCCN2C1=O (stereo partly specified) | -0.122
15 | COC(=O)[C@@]1(Cc2ccccc2)[C@H]2c3cc(C(=O)N(C)C)n(Cc4c(CO)[nH]cc(C)c4=O)c3C[C@H]2CN1C(=O)c1ccccc1 | 1.05
16 | COC(=O)CCCCCCC(=O)Nc1ccc(NC(=O)CCCC[P+](c2ccccc2)(c2ccccc2)c2ccccc2)cc1 | -0.209

— PubChem BioAssay
